PubChem BioAssay (NCI)
The panel holds about 79,000 compounds, 15% with a hit somewhere; the sample as a whole holds those more often. Activity calls are given as the source filed them. Rule as the data show it: active = growth inhibition above about 70%; inactive = the rest. Where a SMILES comes first, the peptide text is derived from it. The star is where a group is joined. Cbz = O=C(OCc1ccccc1)*

Experiments:
[1] = NCI Yeast Anticancer Drug Screen. Data for the rad50 strain (AID 155);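 also: 0% = growth of vehicle-only cultures of the same strain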; conditions: S. cerevisiae rad50 strain growth inhibition; at 50.0 µM; hits give high values
How it was run: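 Growth of the mutant yeast was measured after compound exposure and referenced to vehicle-treated cultures.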

[2] = NCI Yeast Anticancer Drug Screen. Data for the mec2-1 strain (AID 157); conditions: S. cerevisiae mec2-1 strain, at 50.0 µM, hits give high values
How it was run: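 Vehicle-treated cultures served as reference for growth inhibition of compound-exposed mec2-1 yeast.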

[3] = NCI Yeast Anticancer Drug Screen. Data for the sgs1 mgt1 strain (AID 161);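 also: 0% = growth of cultures given vehicle only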; conditions: S. cerevisiae sgs1 mgt1 strain, at 50.0 µM, hits give high values
How it was run: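 Inhibition of yeast growth, normalised to vehicle-treated controls, is reported for a strain bearing genetic alterations in DNA damage repair.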

[4] = NCI Yeast Anticancer Drug Screen. Data for the cln2 rad14 strain (AID 165);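 also: 0% = growth equal to vehicle treated cultures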; conditions: S. cerevisiae cln2 rad14 strain, at 50.0 µM, hits give high values
How it was run: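 Each compound was tested on cln2 rad14 yeast. Inhibition of growth was calculated against vehicle-exposed controls.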

[5] = NCI Yeast Anticancer Drug Screen. Data for the mlh1 rad18 strain (AID 175); conditions: S. cerevisiae mlh1 rad18 strain growth inhibition; at 50.0 µM; hits give high values
How it was run: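 Vehicle-treated cultures served as the reference for growth inhibition in a yeast strain carrying DNA damage repair alterations exposed to each compound.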

[6] = NCI Yeast Anticancer Drug Screen. Data for the bub3 strain (AID 167); conditions: S. cerevisiae bub3 mutant strain, at 50.0 µM, hits give high values
How it was run: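 Whole-cell yeast assay. The mutant strain was incubated with compounds, and growth inhibition was determined by comparison with vehicle-treated cells.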

Measured: growth inhibition

O=S(=O)(O)c1ccccc1/C=N\N=C\c1ccccc1S(=O)(=O)O
inactive: [1] 10.8% | [2] 1.85% | [3] 11.7% | [4] 17.4% | [5] 12.8%

NC(=O)NC(=S)NC(=O)c1ccccc1
inactive: [1] -2.95% | [2] 0.95% | [3] -2.95% | [4] -33.5% | [5] -7%

CC(NC(=O)CNC(=O)CN)C(N)=O (centres undefined)
inactive: [1] -23.9% | [2] -0.65% | [3] -17.1% | [4] 5.9% | [5] -17.2%

CCN(Cc1ccc(S(=O)(=O)O)cc1)c1cccc(S(=O)(=O)O)c1
inactive: [1] 14.1% | [2] 26.4% | [4] -20.9% | [6] -18.2% | [5] 9.35%

CSC1(C)C(=O)Nc2ccc(C(F)(F)F)cc21 (centres undefined)
inactive: [1] 9.35% | [2] 4.8% | [4] 17.7% | [6] -6.15% | [5] 0.1%

Cc1cc(Br)ccc1N=Cc1ccc(C=Nc2ccc(Br)cc2C)cc1
inactive: [1] -6.75% | [2] -17.6% | [4] -2.5% | [6] -3.65% | [5] -0.2%

Cc1cc(N/N=C/c2ccnc3ccccc23)c2cc3c(cc2n1)OCO3
inactive: [1] 43.4% | [2] 18% | [4] 27% | [6] 31.7% | [5] 20.9%

O=C(C[n+]1ccccc1-c1ccccn1)c1ccc(-c2ccccc2)cc1
inactive: [1] 7.9% | [2] 10.7% | [4] -14.7% | [6] 1% | [5] 34.6%

CC1OC(c2c(Cl)cccc2[N+](=O)[O-])OC1C (centres undefined)
inactive: [1] 3.5% | [2] -9.2% | [4] 0.5% | [6] -7.6% | [5] 20%

CC[N+](C)(CC)CCNc1cc2c(c3c(=O)c4ccccc4sc13)CCCC2
active: [1] 99.2% | [2] 99.7% | [4] 99.2% | [6] 99% | [5] 99%

O=C(O)c1cc([N+](=O)[O-])cc(P(=O)(O)O)c1
inactive: [1] 2.55% | [2] -6.45% | [4] -20.2% | [6] -3.55% | [5] 12.9%

Cc1nc(N)nc(C)c1N=Nc1ccccc1Br
inactive: [1] 2% | [2] 3.75% | [3] 2.35% | [4] -42.2% | [5] -6.25%

Cc1cc(-c2cc(C)c(N)cc2S(=O)(=O)O)c(S(=O)(=O)O)cc1N
inactive: [1] -12.3% | [2] -23.4% | [4] -3.2% | [6] 5.8% | [5] 1.15%

Cn1c(Nc2ccccc2)c([N+](=O)[O-])c(=O)n(C)c1=O
inactive: [1] -11.8% | [2] -7.35% | [4] -18.2% | [6] -2.15% | [5] -27.6%

CCN(CC)CCCNc1ccc([N+](=O)[O-])c2nc3ccccc3c(N)c12
inactive: [1] 21.4% | [2] -0.2% | [4] 32.9% | [6] -17.1% | [5] 63.8%

NC(N)=Nc1ccc(Sc2ccc(N=C(N)N)cc2)cc1
inactive: [1] -15.8% | [2] -35.5% | [4] -19.6% | [6] -4.65% | [5] -26.5%

CSc1c(C)n([O-])c2ccccc2[n+]1=O
inactive: [1] 23.1% | [2] 26.1% | [4] -20.5% | [6] 26.1% | [5] 5.4%

Cc1ccc(S(=O)(=O)C/C(=N\Nc2ccc([N+](=O)[O-])cc2[N+](=O)[O-])c2ccccc2)cc1
inactive: [1] 38.4% | [2] -9.45% | [4] 12.4% | [6] -0.25% | [5] 18.7%

O=C(O)c1ccccc1C(=O)CC(O)(C(F)(F)F)C(F)(F)F
inactive: [1] -20.6% | [2] 9.9% | [4] -31.3% | [6] -10.9% | [5] -20.9%

C[N+](C)(C)c1ccc2ccccc2n1
inactive: [1] -9.15% | [2] -1.6% | [3] -19.9% | [4] 1.15% | [5] -2.7%

O=S(=O)(CCS(=O)(=O)c1ccccc1)c1ccccc1
inactive: [1] -11.4% | [2] -10.2% | [4] -41.5% | [6] -15.3% | [5] -0.1%

CSc1cc2c(cc1N)C(=O)c1ccccc1-2
inactive: [1] 12.5% | [2] 2.45% | [4] -24.1% | [6] -13.1% | [5] 12.9%

CC(=O)c1ccc(O)c(C)c1
inactive: [1] -9.3% | [2] -8.9% | [4] 5.5% | [6] -8.1% | [5] -0.2%

COC(=O)C(NC(=O)C(C)NC(=O)C1CCCN1C(=O)CNC(=O)C(CO)NC(=O)C(NC(=O)OCc1ccccc1)C(C)O)C(C)O (centres undefined) (Cbz-TSGPAT-OMe; configuration not given here)
inactive: [1] 3.3% | [2] -5.9% | [4] -10.2% | [6] -7.8% | [5] 10.6%

NC(=S)n1nc(-c2ccccc2)c(N=Nc2cccc([N+](=O)[O-])c2)c1-c1ccccc1
inactive: [1] 32.9% | [2] 7.5% | [4] 19.6% | [6] 0.1% | [5] 10.8%

CCC(C)(O)P(=O)(O)O (centres undefined)
inactive: [1] 5.15% | [2] 7.1% | [4] -30.4% | [6] 0.85% | [5] 7.6%

Cc1nc2sccn2c1C(=O)NC(=O)Nc1ccc(Cl)cc1
inactive: [1] 0.35% | [2] -14.8% | [4] 5.45% | [6] -9.8% | [5] -16.1%

Brc1c(CCc2ccc3ccccc3c2Br)ccc2ccccc12
inactive: [1] 0.1% | [2] 10.2% | [4] -6.75% | [6] -2.8% | [5] 19.6%

CC(=O)O[C@]12CCCCCC1C1(O)C(O)CCCC[C@H]12 (some centres undefined)
inactive: [1] 10.2% | [2] -23.6% | [4] 4.45% | [6] -10.3%

O=C(O)c1cc(Cl)ccc1-c1ccc(Cl)cc1C(=O)Nc1ccc2c(c1)Cc1ccccc1-2
active: [1] 91.3% | [2] 89.7% | [4] 87.8% | [6] 85.3% | [5] 94.9%

NCC(O)COCc1ccccc1 (centres undefined)
inactive: [1] -16.1% | [2] -24.4% | [4] -28.1% | [6] -1.6% | [5] -0.35%

O=C1/C(=C/c2ccc(O)c(CN3CCCCC3)c2)CCC/C1=C\c1ccc(O)c(CN2CCCCC2)c1
inactive: [1] -0.8% | [2] 23.9% | [4] -8% | [6] -1.9% | [5] 19.4%

COc1cc2c(OC)cc1CSCc1sc(C)c(c1Br)CSC2
inactive: [1] 19.1% | [2] 21.5% | [4] -26.6% | [6] 12.7% | [5] 14.8%

Cc1c(C(=O)Nc2ccccc2)nnn1-c1ccnc2cc(C(F)(F)F)ccc12
inactive: [1] -13.8% | [2] -6.75% | [4] -4.05% | [6] -5.6% | [5] 2%

O=Cc1cccc(/C=N/Nc2nnc(N/N=C/c3cccc(C=O)c3)c3ccccc23)c1
inactive: [1] 30.6% | [2] 26.5% | [4] 33.1% | [6] -3.2% | [5] 17.1%

Clc1ccc(Nc2ncco2)cc1Cl
inactive: [1] 16.7% | [2] -15.2% | [4] -0.8% | [6] 1.1% | [5] 16.8%

NC(=S)CNC(=O)c1ccccc1
inactive: [1] -28.6% | [2] -33.1% | [4] -9.55% | [6] -11.8% | [5] 9.6%

O=[N+]([O-])c1ccc(Cl)c(C=NC23CC4CC(CC(C4)C2)C3)c1
inactive: [1] -13.6% | [2] -24.8% | [4] -9.3% | [6] -22.9% | [5] -8.9%

O=C(Cl)C(Cl)(c1ccccc1)c1ccccc1
inactive: [1] 2.15% | [2] 13.6% | [4] -6.9% | [6] 17.1% | [5] 3.75%

N#Cc1c(O)cc(=O)n2c1[nH]c1ccccc12
inactive: [1] -15.2% | [2] -24.3% | [4] -10.3% | [6] 10.5% | [5] -4.15%

CC(C)(C)NC(=S)N/N=C/c1ccccn1
active: [1] 77.2% | [2] 85.2% | [4] 88.3% | [6] 89.7% | [5] 89.7%

O=c1ccn(C2OC(CO)C(O)C2Cl)c(=O)[nH]1 (centres undefined)
inactive: [1] -6.7% | [2] -42.1% | [4] 10.2% | [6] 4.9% | [5] -14.4%

CS(=O)(=O)Nc1nc2ccccc2c(=O)o1
inactive: [1] -50.8% | [2] -21.9% | [4] -39.7% | [6] 3.75% | [5] 4.85%
